In the library only some 4.5% were active in any assay of this set; here they are far more common.
Mdm2-MdmX inh: inhibitors of human Mdm2/MdmX interaction. O15151+Q00987. SaOS-2 split-luciferase Mdm2/MdmX complementation, luminescence. inhibition, % at 8 µM. 3% of 330,000 active. AID 485346;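 active means inhibition of at least 50% at 8 µM in the primary screen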
Jurkat NFkB inh: lowers PMA/ionomycin-induced NF-kB signal in Jurkat cells; 0.53% of 330,000 active; inhibition, % at 4 µM; PMA/ionomycin-induced NF-kB luciferase reporter, luminescence; AID 435003; in the data active means inhibition above about 50%
CSC inhib: blocks cancer stem cells. 1.1% of 300,000 active. cancer stem cell-like cells viability, luminescence. inhibition, % at 7.5 µM. AID 2717; in the data active means inhibition above about 75%; inconclusive means no clear call, values can overlap the other calls; tested in HMLE shEcad cells
697 NFkB inh: inhibitors of the PMA/ionomycin-induced NF-kB reporter in 697 B cells; 697 B-cell NF-kB luciferase reporter, 16 h; inhibition, % at 4 µM; 0.33% of 330,000 active; AID 435022; in the data active means inhibition above about 35%
aSyn UTR inh: 5' untranslated region of α-synuclein, MLPCN primary screen. alpha-synuclein 5'UTR reporter, inhibitor activity. inhibition, % (tested at 7.5 µM). 0.82% of 300,000 active; in the data active means inhibition above about 60%; inconclusive means no clear call, values can overlap the other calls;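 further: H4 neuroglioblastoma cells stably carrying SNCA 5'UTR luciferase fusion; 0% = DMSO wells and 100% = positive control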
Gli-Sufu antag: blocks Gli-Sufu signaling in a luciferase reporter | Sufu-KO-LIGHT fibroblasts, Gli luciferase reporter luminescence | inhibition, % at 5 µM | 0.74% of 340,000 active;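 active means inhibition above about 55%, limit read from the data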;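 further: 0% = DMSO-treated cells and 100% = wells with medium but no cells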
697 NFkB conf: inhibitors of the PMA/ionomycin-induced NF-kB reporter in 697 B cells, retest. shares compounds with 697 NFkB inh. 697 B-cell NF-kB luciferase, 16 h. inhibition, % at 4 µM. 35% of 2,000 active; in the data active means inhibition mostly above about 28%, no sharp cut-off; inactive means mostly below about 22%
Active calls of the source: *; ? = inconclusive; nt = no result shown.

SMILES | Mdm2-MdmX inh | Jurkat NFkB inh | CSC inhib | 697 NFkB inh | aSyn UTR inh | Gli-Sufu antag | 697 NFkB conf
Cc1ccccc1-n1c(SCc2c(C)noc2C)nnc1-c1c[nH]c2ccccc12 | 41 | -10 | -9 | 40* | 20 | 21 | 41*
CCn1c2ccccc2c2cc(/C=N/NC(=O)c3ccc(O)cc3)ccc21 | -4 | 20 | 6 | -25 | -4 | 3 | nt
C[C@@]12C(=O)NCC(=O)N1[C@@H]1c3cc(Br)ccc3OC[C@@H]1[C@@H]2c1ccccc1 | 19 | -4 | -9 | 1 | nt | -6 | nt
Cc1ccc(Sc2cc(NCCCO)c([N+](=O)[O-])c3nonc23)cc1 | 24 | -9 | 7 | 46* | -17 | -6 | 44*
CN(C)c1ccc(/C=C(\C#N)c2ccccn2)cc1 | -6 | -48 | 22 | -345 | 102* | -36 | -389
Cc1nc(N/C(N)=N/S(=O)(=O)c2ccc([N+](=O)[O-])cc2)nc2ccccc12 | 2 | 17 | 3 | -19 | 25 | 4 | nt
O=C(CSCc1ccccc1Br)NNC(=S)NCc1ccco1 | -4 | 9 | -1 | -11 | 13 | 2 | nt
Cc1ccccc1-c1nnc(SCC(=O)Nc2cccc(C)c2C)o1 | -46 | -33 | -4 | 37* | -34 | -16 | 14
COc1ccc(NC(=S)Nc2ccc(C)c(S(=O)(=O)N3CCCCC3)c2)cc1 | 25 | 9 | 11 | -14 | -4 | nt | nt
COc1cc(-c2nc3n(n2)C(c2ccc(F)cc2)C2=C(CCCC2=O)N3)cc(OC)c1OC (stereo not drawn) | 34 | 16 | -9 | 37* | -1 | 19 | 33*
Nc1cccnc1S(=O)(=O)c1ccccc1 | 17 | -5 | -15 | 7 | 3 | 10 | nt
COc1ccccc1CNC(=O)CCCNC(=O)Cn1cnc2sc(C)c(C)c2c1=O | 15 | 1 | -37 | -2 | -7 | -14 | nt
O=C1OC(Nc2ccc(F)c([N+](=O)[O-])c2)c2ccccc21 (stereo not drawn) | 3 | 10 | -3 | 8 | -13 | -2 | nt
N#C/C(=C\c1c(F)cccc1Cl)C(=O)NC1CC1 | 38 | -8 | -4 | 6 | -5 | 24 | nt
Cc1c(C=O)c2ccccc2n1CC(=O)NC(C)c1ccccc1 (stereo not drawn) | 6 | -8 | -9 | -2 | -1 | -11 | nt
COc1ccc(C2C(C(=O)NCCN3CCOCC3)c3ccccc3C(=O)N2C2CCCCC2)cc1 (stereo not drawn) | -15 | 0 | nt | 2 | 16 | 0 | nt
Cc1nnc2ccc(-c3cccc(NS(=O)(=O)c4cc(F)ccc4F)c3)nn12 | 49 | -12 | 14 | 38* | 37 | 14 | -1
COc1ccccc1/C=C/C=N/Nc1cccc(C(=O)O)c1 | -149 | -113 | -7 | -275 | -119 | -53 | -39
Cc1ccc(C)c(COC(=O)CCN=C2NS(=O)(=O)c3ccccc32)c1 | -12 | -2 | 0 | 11 | 1 | -7 | nt
CCOC(=O)C1CCN(C(=O)N(CC)CC)CC1 | -39 | 4 | -8 | 5 | -6 | -5 | nt
COc1cc2c(cc1OC)-c1cc(Nc3ccccc3Br)nc(=O)n1CC2 | 44 | 3 | 2 | 35* | 58 | 8 | 10
CC(=O)Nc1cccc(OCC(=O)Nc2sccc2C(N)=O)c1 | -40 | -35 | -9 | 5 | -82 | -32 | nt
CC(C)CNC(=O)c1c(N)n(/N=C/c2ccccn2)c2nc3ccccc3nc12 | 22 | -5 | 4 | -46 | -33 | 27 | nt
COCCn1c(C)cc(C(=O)COC(=O)c2n[nH]c3ccccc23)c1C | 19 | -55 | 19 | -393 | 81* | -10 | -117
CCCN1C(=O)c2ccc(C(=O)Nc3ccc4c(c3)OCO4)cc2C1=O | 6 | 4 | 16 | 36* | -41 | -12 | -2
SMILES | Mdm2-MdmX inh | Jurkat NFkB inh | CSC inhib | 697 NFkB inh | aSyn UTR inh | Gli-Sufu antag | 697 NFkB conf
Cc1ccc(S(=O)(=O)c2cc3c(=O)n4ccccc4nc3n(Cc3ccco3)c2=N)cc1C | 24 | 22 | 40 | 40* | 27 | -9 | 0
CCOC(=O)c1c(N)sc(C(=O)Nc2ccc3c(c2)OCO3)c1C | 0 | -90 | 35 | -258 | 50 | -111 | -265
CS(=O)(=O)c1ccccc1C(=O)Nc1ccccc1Cc1ccccc1 | 13 | -14 | -13 | -23 | -11 | -17 | nt
COc1ccc(OC)c(-c2nc(C(=O)NCCCN3CCOCC3)cc3c2[nH]c2ccccc23)c1 | 18 | -25 | 1 | -9 | 1 | 13 | nt
CN1C(=O)CSc2ccc(NC(=O)N3CCN(c4ccccc4)CC3)cc21 | 41 | -11 | -16 | 36* | 14 | 19 | 31*
CCCNC(=O)N1CCN(C(c2ccccc2)c2ccccc2)CC1 | 24 | -22 | 6 | -10 | -9 | 7 | nt
CCOC(=O)c1c(-c2ccc(C)cc2)csc1NC(=S)NC(=O)c1ccccc1 | 23 | 3 | nt | -486 | 10 | 4 | 0
O=c1cc(-c2ccc(O)c(-c3c(O)cc(O)c4c(=O)cc(-c5ccc(O)cc5)oc34)c2)oc2cc(O)cc(O)c12 | 19 | -4 | 16 | 40* | -2 | -9 | 14
CC1CCCN(C(=O)CSc2nnc3n(C4CCCC4)c(=O)c4ccccc4n23)C1 (stereo not drawn) | 47 | 7 | nt | 35* | 8 | -3 | -5
COc1ccc(Cn2c(C3CC3)nc3ccc(NC(C)=O)cc3c2=O)cc1 | -184 | -131 | -2 | -254 | -121 | -91 | -199
CCNc1nn2ccccc2c1/C=C(\C#N)C(=O)OCC | 18 | -17 | 4 | 10 | 28 | 2 | nt
COCCNc1nnc(SC(C)C(=O)Nc2ccc(-c3nc4ccc(C)cc4s3)cc2)s1 (stereo not drawn) | -186 | -125 | ? | -294 | -79 | -63 | -282
Cc1cc(C)n(-c2cccc(C(=O)O)c2)n1 | 3 | -4 | -11 | 4 | 43 | 2 | nt
O=C(Nc1ccc(N2CCCC2)cc1)c1cccc(Cl)c1 | -107 | -119 | 9 | -266 | -137 | -24 | -27
COc1ccc2[nH]c3c(=O)n(N)c(=O)[nH]c3c2c1 | 0 | 7 | 3 | 3 | -4 | nt | nt
CCN1CCN(S(=O)(=O)c2ccc(C(=O)Nc3sc4c(c3C(N)=O)CCN(CC)C4)cc2)CC1 | 3 | 3 | -5 | 12 | -7 | 14 | nt
Cc1ccc(S(=O)(=O)N2CCC(C(=O)Nc3nnc(C4CCCC4)s3)CC2)cc1 | 18 | 5 | -16 | -1 | 31 | 14 | nt
c1ccc2nc(-c3ccc(N4CCOCC4)cc3)ccc2c1 | 25 | -67 | nt | -348 | 104* | -24 | -291
CC(=O)Nc1ccc(S(=O)(=O)N2CCC(c3nc4ccc(C)cc4[nH]3)CC2)cc1 | 34 | 13 | 13 | 38* | -21 | 6 | 15
COc1ccc(/C=C2\SC(=S)N(CCC(=O)Nc3ccc(C(=O)O)cc3)C2=O)cc1 | -4 | -19 | -12 | 44* | -5 | 32 | 60*

Compound activity from PubChem BioAssay.
